# Activity calls are given as the source filed them. How the source made its calls: active means hit-call score of the fitted dose curve at least 0.9, where 1 is the maximum; inactive means score below 0.9.
# How the values were obtained:
# Details in all cases: mRNA level, 48 h; actives raise or lower the signal
# [1] = read-out: Fatty Acid-Binding Protein 1 (FABP1), FABP1 (gene 2168); assay: LTEA_HepaRG_FABP1: Life Technologies and Expression Analysis (LTEA) Assay for Fatty Acid-Binding Protein 1 (FABP1) using HepaRG (AID 2283494)
# In short: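 Values reflect bidirectional concentration-response fitting of FABP1 mRNA change against 0.5% DMSO controls. Human HepaRG cultures received eight half-log doses (top 100 uM) for 48 h; expression quantified by TaqMan qRT-PCR with housekeeping-gene normalization.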
# [2] = read-out: Cytochrome P450 4A22 (Homo sapiens) (UniProt Q5TCH4); assay: LTEA_HepaRG_CYP4A22: Life Technologies and Expression Analysis (LTEA) Assay for Cytochrome P450 4A22 (CYP4A22) using HepaRG (AID 2283495)
# In short: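 Concentration-response (8 points, max 100 uM, 0.5% DMSO) in human HepaRG liver cells after 48 h exposure. CYP4A22 mRNA by TaqMan qRT-PCR with housekeeping-gene normalization.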
# [3] = read-out: Cytochrome P450 7A1 (Homo sapiens) (UniProt P22680); assay: LTEA_HepaRG_CYP7A1: Life Technologies and Expression Analysis (LTEA) Assay for Cytochrome P450 7A1 (CYP7A1) using HepaRG (AID 2283496)
# In short: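 HepaRG, 48 h exposure, 8-pt half-log series from 100 uM, 0.5% DMSO vehicle, duplicates. Readout: TaqMan qRT-PCR mRNA vs three housekeeping genes; bidirectional curve fit against DMSO baseline.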
# [4] = read-out: Glutamate-cysteine ligase catalytic (GCLC), GCLC (gene 2729); assay: LTEA_HepaRG_GCLC: Life Technologies and Expression Analysis (LTEA) Assay for Glutamate-cysteine ligase catalytic (GCLC) using HepaRG (AID 2283498)
# In short: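 Oxidative-stress marker GCLC is measured as mRNA change in human HepaRG liver cells after 48 h chemical treatment in 0.5% DMSO, eight concentrations from 100 uM. Activity is fitted bidirectionally against vehicle.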
# [5] = read-out: growth arrest and DNA damage 45 (GADD45G), GADD45G (gene 10912); assay: LTEA_HepaRG_GADD45G: Life Technologies and Expression Analysis (LTEA) Assay for growth arrest and DNA damage 45 (GADD45G) using HepaRG (AID 2283499)
# In short: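 Concentration-response in HepaRG: 48 h dosing, 0.5% DMSO, highest level 100 uM. GADD45G expression by qRT-PCR, normalised to endogenous controls; bidirectional fit to DMSO.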
# [6] = read-out: Glutamate-cysteine ligase regulatory (GCLM), GCLM (gene 2730); assay: LTEA_HepaRG_GCLM: Life Technologies and Expression Analysis (LTEA) Assay for Glutamate-cysteine ligase regulatory (GCLM) using HepaRG (AID 2283500)
# In short: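 Endpoint is GCLM transcript level by qRT-PCR, normalized to three housekeeping genes, after 48 h chemical exposure of human HepaRG cells (0.5% DMSO vehicle, top 100 uM, half-log dilutions). Fitting was bidirectional relative to DMSO.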
# [7] = read-out: Glutathione S-transferase M3 (GSTM3), GSTM3 (gene 2947); assay: LTEA_HepaRG_GSTM3: Life Technologies and Expression Analysis (LTEA) Assay for Glutathione S-transferase M3 (GSTM3) using HepaRG (AID 2283501)
# In short: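 Expression of GSTM3 is determined by qRT-PCR in human liver HepaRG cells treated 48 h with an 8-point half-log range from 100 uM in 0.5% DMSO.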
# [8] = read-out: 3-Hydroxy-3-Methylglutaryl-CoA Synthase 2 (HMGCS2), HMGCS2 (gene 3158); assay: LTEA_HepaRG_HMGCS2: Life Technologies and Expression Analysis (LTEA) Assay for 3-Hydroxy-3-Methylglutaryl-CoA Synthase 2 (HMGCS2) using HepaRG (AID 2283504)
# In short: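 This steatosis marker was read as HMGCS2 mRNA change in HepaRG cells treated 48 h with up to 100 uM chemical. Normalisation used housekeeping genes; activity in either direction was fitted relative to 0.5% DMSO vehicle.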
# HGF (gene 3082) = assay: LTEA_HepaRG_HGF: Life Technologies and Expression Analysis (LTEA) Assay for Hepatocyte Growth Facto (HGF) using HepaRG (AID 2283505)
# In short: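 Using HepaRG monolayers kept in 0.5% DMSO, chemicals were tested in duplicate over eight half-log concentrations from 100 uM for 48 h. Endpoint: HGF mRNA change relative to DMSO, normalized to ACTB/GAPDH/POLR2A.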
# [9] = read-out: Insulin Like Growth Factor 1 (IGF1), IGF1 (gene 3479); assay: LTEA_HepaRG_IGF1: Life Technologies and Expression Analysis (LTEA) Assay for Insulin Like Growth Factor 1 (IGF1) using HepaRG (AID 2283506)
# In short: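 Cells are thawed, plated and cultured 48 h, then exposed in duplicate to chemical (highest 100 uM, half-log steps, 0.5% DMSO) for another 48 h. Total RNA is analysed by Fluidigm qRT-PCR for IGF1 expression relative to vehicle.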
# [10] = read-out: Intercellular Adhesion Molecule 1 (ICAM1), ICAM1 (gene 3383); assay: LTEA_HepaRG_ICAM1: Life Technologies and Expression Analysis (LTEA) Assay for Intercellular Adhesion Molecule 1 (ICAM1) using HepaRG (AID 2283507)
# In short: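 Using the human liver line HepaRG, compounds are tested in duplicate over 48 h at concentrations up to 100 uM. Expression is determined by TaqMan qRT-PCR, normalized to endogenous controls, and analysed relative to 0.5% DMSO vehicle.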
# [11] = read-out: Insulin-like growth factor-binding protein 1 (IGFBP1), IGFBP1 (gene 3484); assay: LTEA_HepaRG_IGFBP1: Life Technologies and Expression Analysis (LTEA) Assay for Insulin-like growth factor-binding protein 1 (IGFBP1) using HepaRG (AID 2283508)
# In short: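 HepaRG, 48 h, 8 conc. (max 100 uM, half-log), duplicates, 0.5% DMSO. Readout: TaqMan qRT-PCR, ACTB/GAPDH/POLR2A normalisation. Fit: bidirectional vs DMSO.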
# [12] = read-out: Interleukin 6 (IL6), IL6 (gene 3569); assay: LTEA_HepaRG_IL6: Life Technologies and Expression Analysis (LTEA) Assay for Interleukin 6 (IL6) using HepaRG (AID 2283509)
# In short: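 Changes in IL6 mRNA, up or down relative to 0.5% DMSO controls, were derived from concentration-response curves in human HepaRG cells treated for 48 h at up to 100 uM, with ACTB, GAPDH and POLR2A as normalizers.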
# [13] = read-out: Interleukin 6 Receptor (IL6R), IL6R (gene 3570); assay: LTEA_HepaRG_IL6R: Life Technologies and Expression Analysis (LTEA) Assay for Interleukin 6 Receptor (IL6R) using HepaRG (AID 2283510)
# In short: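 Cells were thawed, plated and cultured 48 h, then medium was changed to serum-free induction medium. Chemicals were added in duplicate (100 uM top, half-log steps, 0.5% DMSO) for 48 h. Lysates were analyzed by qRT-PCR for IL6R expression.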
# [14] = read-out: Potassium channel subfamily K member 1 (KCNK1), KCNK1 (gene 3775); assay: LTEA_HepaRG_KCNK1: Life Technologies and Expression Analysis (LTEA) Assay for Potassium channel subfamily K member 1 (KCNK1) using HepaRG (AID 2283511)
# In short: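 Human HepaRG cultures receive test chemicals for 48 h in 0.5% DMSO, top concentration 100 uM with half-log dilutions. Induction or suppression of KCNK1 mRNA relative to DMSO is derived by bidirectional fitting of qRT-PCR data.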
# [15] = read-out: Keratin 19 (KRT19), KRT19 (gene 3880); assay: LTEA_HepaRG_KRT19: Life Technologies and Expression Analysis (LTEA) Assay for Keratin 19 (KRT19) using HepaRG (AID 2283512)
# In short: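 Readout is qRT-PCR of KRT19 mRNA, normalized to ACTB, GAPDH and POLR2A, from HepaRG cells treated 48 h with eight-point half-log dilutions topping at 100 uM. Activity in either direction is scored relative to 0.5% DMSO vehicle.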
# [16] = read-out: JUN Transcription Factor, JUN (gene 3725); assay: LTEA_HepaRG_JUN: Life Technologies and Expression Analysis (LTEA) Assay for JUN Transcription Factor using HepaRG (AID 2283513)
# In short: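 Read-out is JUN transcript level by TaqMan qRT-PCR, normalized to ACTB, GAPDH and POLR2A, after 48 h chemical treatment of HepaRG cells. Concentration-response spanned eight half-log points up to 100 uM in 0.5% DMSO.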
# [17] = read-out: Lipase C (LIPC), LIPC (gene 3990); assay: LTEA_HepaRG_LIPC: Life Technologies and Expression Analysis (LTEA) Assay for Lipase C (LIPC) using HepaRG (AID 2283514)
# In short: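 In this multiplexed gene-expression screen, human HepaRG cultures received test chemicals for 48 h across eight concentrations with 100 uM highest, in duplicate. Values reflect LIPC mRNA induction or suppression versus DMSO vehicle, from normalized qRT-PCR.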
# [18] = read-out: Heat shock 70 kDa protein 1 (HSPA1A), gene 3303; assay: LTEA_HepaRG_HSPA1A: Life Technologies and Expression Analysis (LTEA) Assay for Heat shock 70 kDa protein 1 (HSPA1A) using HepaRG (AID 2283502)
# In short: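 Cells were plated and cultured for 48 h, then switched to serum-free induction medium. Chemicals were added at eight half-log concentrations up to 100 uM for 48 h. RNA was then isolated and HSPA1A measured by qRT-PCR with bidirectional curve fitting against DMSO.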
# [19] = read-out: Hypoxia-inducible factor 1-alpha (Homo sapiens) (UniProt Q16665); assay: LTEA_HepaRG_HIF1A: Life Technologies and Expression Analysis (LTEA) Assay for Hypoxia-inducible factor 1 (HIF1A) Trancription factor using HepaRG (AID 2283503)
# In short: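 HIF1A transcript level read by qRT-PCR (ACTB, GAPDH, POLR2A normalization) after 48 h chemical exposure of HepaRG cultures. Eight half-log concentrations, top 100 uM, 0.5% DMSO vehicle, duplicates; bidirectional curve fit against DMSO baseline.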
# Chain of Hypoxia-inducible factor 1-alpha (Homo sapiens) (Q16665 whole entry, looked up): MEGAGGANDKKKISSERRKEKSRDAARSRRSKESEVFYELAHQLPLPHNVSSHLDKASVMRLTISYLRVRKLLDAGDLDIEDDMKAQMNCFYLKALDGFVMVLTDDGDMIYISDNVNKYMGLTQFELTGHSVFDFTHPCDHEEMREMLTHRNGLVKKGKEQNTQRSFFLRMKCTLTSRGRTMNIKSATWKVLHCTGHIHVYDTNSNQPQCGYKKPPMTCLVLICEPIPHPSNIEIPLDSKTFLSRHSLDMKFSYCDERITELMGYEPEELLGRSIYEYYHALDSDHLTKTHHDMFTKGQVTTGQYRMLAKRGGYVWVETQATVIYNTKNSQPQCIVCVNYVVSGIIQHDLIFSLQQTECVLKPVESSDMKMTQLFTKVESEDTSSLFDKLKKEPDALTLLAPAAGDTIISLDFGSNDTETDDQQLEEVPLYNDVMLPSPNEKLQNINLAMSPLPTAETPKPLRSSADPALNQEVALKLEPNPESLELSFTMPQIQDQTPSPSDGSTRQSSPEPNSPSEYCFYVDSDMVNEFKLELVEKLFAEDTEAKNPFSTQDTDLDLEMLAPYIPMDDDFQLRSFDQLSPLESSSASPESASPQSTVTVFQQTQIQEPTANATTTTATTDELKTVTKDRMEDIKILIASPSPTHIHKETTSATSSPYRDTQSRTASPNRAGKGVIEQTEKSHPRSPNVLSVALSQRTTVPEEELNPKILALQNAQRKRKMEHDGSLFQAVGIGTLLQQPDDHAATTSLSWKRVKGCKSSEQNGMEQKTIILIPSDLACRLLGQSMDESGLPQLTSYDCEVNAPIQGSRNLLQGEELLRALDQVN
structure (smiles),measurement,setting,value
CN(Cc1cnc2nc(N)nc(N)c2n1)c1ccc(C(=O)N[C@@H](CCC(=O)O)C(=O)O)cc1,AC50,[1],0.322 µM (active)
same,outcome,[2],inactive
same,AC50,[3],0.233 µM (active)
same,outcome,[4],inactive
same,outcome,[5],inactive
same,outcome,[6],inactive
same,outcome,[7],inactive
same,outcome,[8],inactive
same,outcome,HGF (gene 3082),inactive
same,outcome,[9],inactive
same,outcome,[10],inactive
same,outcome,[11],inactive
same,outcome,[12],inactive
same,outcome,[13],inactive
same,outcome,[14],inactive
same,outcome,[15],inactive
same,outcome,[16],inactive
same,outcome,[17],inactive
Cc1[nH]nc2c1N=C(c1ccccc1Cl)c1cc([N+](=O)[O-])ccc1N2,AC50,[1],8.85 µM (active)
same,AC50,[2],8.32 µM (active)
same,AC50,[3],27 µM (active)
same,AC50,[4],2.83 µM (active)
same,AC50,[5],0.557 µM (active)
same,outcome,[6],inactive
same,AC50,[7],50 µM (active)
same,outcome,[18],inactive
same,outcome,[19],inactive
same,AC50,[8],28.8 µM (active)
same,AC50,HGF (gene 3082),2.84 µM (active)
same,AC50,[9],1.88 µM (active)
same,outcome,[10],inactive
same,AC50,[11],79.6 µM (active)
same,outcome,[13],inactive
same,AC50,[14],3.09 µM (active)
same,AC50,[15],1.24 µM (active)
same,AC50,[16],20.5 µM (active)
same,AC50,[17],11.2 µM (active)
O=C(c1ccccc1)c1ccccc1,AC50,[1],0.851 µM (active)
same,outcome,[4],inactive
same,outcome,[5],inactive
same,outcome,[6],inactive
same,outcome,[7],inactive
same,outcome,[18],inactive
same,outcome,[19],inactive
same,outcome,[8],inactive
same,outcome,HGF (gene 3082),inactive
same,outcome,[9],inactive
same,outcome,[10],inactive
same,outcome,[11],inactive
same,outcome,[12],inactive
same,outcome,[13],inactive
same,outcome,[14],inactive
same,outcome,[15],inactive
same,outcome,[16],inactive
same,outcome,[17],inactive
CCCCC=O,outcome,[1],inactive
same,outcome,[2],inactive
same,outcome,[3],inactive
same,outcome,[4],inactive
same,outcome,[5],inactive
same,outcome,[6],inactive
same,outcome,[7],inactive
same,outcome,[18],inactive
same,outcome,[19],inactive
same,outcome,[8],inactive
same,outcome,HGF (gene 3082),inactive
same,outcome,[9],inactive
same,outcome,[10],inactive
same,outcome,[11],inactive
same,outcome,[12],inactive
same,outcome,[13],inactive
same,outcome,[14],inactive
same,outcome,[15],inactive
same,outcome,[16],inactive
same,outcome,[17],inactive
